Experimental data as given in PubChem BioAssay.
Activity calls are given as the source filed them. Unless noted, how the calls were made is not given here.

Columns and labels:
[1] = anti-His antibody binders, primary screen, artefact control for SMM control protein annotation, biochemical, small-molecule microarray, 635 nm fluorescence (AID 1128); settings: anti-His Alexa647 antibody binding, higher = more signal;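 further: score merges feature fluorescence with signal-to-noise for each printed compound spot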
[2] = test system: Human papillomavirus type 1a E7 protein (residues 1-88); assay: HPV1a E7 small-molecule binders, primary screen, biochemical, small-molecule microarray, residues 1-88, 635 nm (AID 1129); settings: small-molecule microarray binding, fluorescence 635 nm; higher = more signal
[3] = target: Focal adhesion kinase 1 (Homo sapiens) (UniProt Q05397); assay: small-molecule microarray binders of FAK, primary screen, biochemical, 635/667 nm fluorescence, BSA, DTT (AID 1130); settings: PTK2 binding, 635 nm fluorescence, higher = more signal;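 further: composite of spot emission at 667 nm and signal to noise over triplicate slides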
Chain of Focal adhesion kinase 1 (Homo sapiens) (Q05397 whole entry, looked up): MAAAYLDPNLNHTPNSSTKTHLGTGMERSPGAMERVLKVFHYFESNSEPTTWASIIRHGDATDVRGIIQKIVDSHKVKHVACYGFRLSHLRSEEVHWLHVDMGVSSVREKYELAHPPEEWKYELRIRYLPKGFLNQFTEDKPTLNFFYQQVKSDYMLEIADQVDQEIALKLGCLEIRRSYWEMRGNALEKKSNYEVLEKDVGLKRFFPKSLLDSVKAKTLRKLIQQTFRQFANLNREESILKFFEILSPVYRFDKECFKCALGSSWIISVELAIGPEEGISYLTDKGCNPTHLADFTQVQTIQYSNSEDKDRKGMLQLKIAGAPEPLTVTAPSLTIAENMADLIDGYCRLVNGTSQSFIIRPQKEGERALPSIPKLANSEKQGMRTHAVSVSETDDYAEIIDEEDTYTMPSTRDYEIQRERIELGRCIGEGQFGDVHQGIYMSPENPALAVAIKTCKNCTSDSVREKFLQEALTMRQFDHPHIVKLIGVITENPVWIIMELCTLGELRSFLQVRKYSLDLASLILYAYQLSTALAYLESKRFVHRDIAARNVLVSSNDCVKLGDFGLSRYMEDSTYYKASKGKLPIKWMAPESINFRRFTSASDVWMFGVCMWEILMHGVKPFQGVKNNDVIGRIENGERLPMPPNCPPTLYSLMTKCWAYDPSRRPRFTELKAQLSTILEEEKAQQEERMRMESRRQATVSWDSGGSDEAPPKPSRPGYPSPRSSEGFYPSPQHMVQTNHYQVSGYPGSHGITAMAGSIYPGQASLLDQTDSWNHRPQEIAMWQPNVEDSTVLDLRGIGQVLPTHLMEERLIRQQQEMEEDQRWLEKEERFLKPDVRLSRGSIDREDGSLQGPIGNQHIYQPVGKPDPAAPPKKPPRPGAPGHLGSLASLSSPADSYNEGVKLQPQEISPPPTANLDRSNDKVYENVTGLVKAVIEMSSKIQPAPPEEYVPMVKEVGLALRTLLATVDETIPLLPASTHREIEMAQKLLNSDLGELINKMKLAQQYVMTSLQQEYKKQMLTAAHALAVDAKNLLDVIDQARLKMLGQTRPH

[4] = test system: Fibrinogen (Alexa647-labelled); assay: fibrinogen binders on compound microarrays, profiling panel, artefact control for SMM control-protein annotation, biochemical, small-molecule microarray, 635/667 nm fluorescence (AID 1131); settings: fibrinogen-A647 binding fluorescence, higher = more signal;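 further: z-score merges 667 nm fluorescence with per-spot signal-to-noise over triplicate slides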
[5] = target: Follistatin (Homo sapiens) (UniProt P19883); assay: follistatin binders on small-molecule microarrays, primary screen, biochemical, small-molecule microarray, 635/667 nm fluorescence (AID 1132); settings: FST binding, 635 nm fluorescence, higher = more signal
Chain of Follistatin (Homo sapiens) (P19883 whole entry, looked up): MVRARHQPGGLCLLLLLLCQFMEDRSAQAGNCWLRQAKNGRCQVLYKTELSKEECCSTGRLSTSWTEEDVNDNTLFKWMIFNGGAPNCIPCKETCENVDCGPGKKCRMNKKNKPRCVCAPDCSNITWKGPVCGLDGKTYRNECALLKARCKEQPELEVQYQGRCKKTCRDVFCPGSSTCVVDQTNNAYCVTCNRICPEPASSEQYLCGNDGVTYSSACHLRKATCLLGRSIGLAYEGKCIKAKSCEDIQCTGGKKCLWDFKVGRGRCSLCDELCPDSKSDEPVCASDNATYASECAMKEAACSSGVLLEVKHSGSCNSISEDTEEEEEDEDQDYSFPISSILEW

[6] = target: Fibroblast growth factor 2 (Homo sapiens) (UniProt P09038); assay: FGF2 binders on small-molecule microarrays, primary screen, biochemical, small-molecule microarray, 635/667 nm fluorescence (AID 1133); settings: small-molecule microarray binding, FGF2, fluorescence 635/667; higher = more signal
Chain of Fibroblast growth factor 2 (Homo sapiens) (P09038 whole entry, looked up): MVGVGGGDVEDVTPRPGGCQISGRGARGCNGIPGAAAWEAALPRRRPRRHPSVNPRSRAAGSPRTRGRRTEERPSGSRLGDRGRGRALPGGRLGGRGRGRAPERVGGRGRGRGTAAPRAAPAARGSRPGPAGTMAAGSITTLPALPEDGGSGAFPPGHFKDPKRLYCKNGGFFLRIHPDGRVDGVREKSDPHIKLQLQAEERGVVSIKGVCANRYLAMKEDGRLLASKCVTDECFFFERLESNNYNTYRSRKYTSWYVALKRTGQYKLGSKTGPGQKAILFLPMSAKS

[7] = mitochondrial membrane potential change in A549 cells, profiling panel, cell-based, JC-1 fluorescence, basal, 24 h, 100 nL (AID 1138); settings: higher = more signal;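 further: A549 lung adenocarcinoma cells under basal conditions with no added stimulus; test concentration not given here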
[8] = test system: Lefty1; assay: Lefty1 binders on small-molecule microarrays, primary screen, biochemical, small-molecule microarray, 635/667 nm fluorescence (AID 1139); settings: small-molecule microarray binding, fluorescence 635/667; higher = more signal
[9] = test system: wheat germ agglutinin (Triticum aestivum), Alexa647-labelled; assay: wheat germ agglutinin binders on compound microarrays, profiling panel, artefact control for SMM control-protein annotation, biochemical, small-molecule microarray, 635/667 nm fluorescence (AID 1140); settings: WGA-A647 binding, 635 nm fluorescence, higher = more signal;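 further: score merges 667 nm feature emission with signal to noise over triplicate slides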
[10] = target: Luciferin 4-monooxygenase (Photinus pyralis) (UniProt P08659); assay: firefly luciferase enzyme inhibitors, primary screen, biochemical, luminescence, purified enzyme, 2006 set (AID 1141); settings: SteadyGlo luminescence, 30 min, higher = more signal, called active from +8 up or from −8 down;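 further: cell-free assay with purified firefly luciferase at 100 ng per well in PBS; test concentration not given here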
Chain of Luciferin 4-monooxygenase (Photinus pyralis) (P08659 whole entry, looked up): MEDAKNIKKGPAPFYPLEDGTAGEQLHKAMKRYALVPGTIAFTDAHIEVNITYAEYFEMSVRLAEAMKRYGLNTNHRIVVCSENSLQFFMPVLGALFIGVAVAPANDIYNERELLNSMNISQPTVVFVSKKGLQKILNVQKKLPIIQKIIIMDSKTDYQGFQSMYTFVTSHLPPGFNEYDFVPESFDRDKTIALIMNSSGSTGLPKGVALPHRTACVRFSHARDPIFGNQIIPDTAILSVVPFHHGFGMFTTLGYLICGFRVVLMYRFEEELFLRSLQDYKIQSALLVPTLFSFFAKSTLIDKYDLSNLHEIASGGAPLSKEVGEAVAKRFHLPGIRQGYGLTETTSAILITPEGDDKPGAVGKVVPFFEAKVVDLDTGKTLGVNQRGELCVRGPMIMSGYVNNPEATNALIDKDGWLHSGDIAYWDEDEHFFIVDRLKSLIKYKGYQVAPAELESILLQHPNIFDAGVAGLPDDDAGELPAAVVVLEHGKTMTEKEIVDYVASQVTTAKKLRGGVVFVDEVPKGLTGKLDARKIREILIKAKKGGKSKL

[11] = test system: Wnt5a (protein binding on small-molecule microarray); assay: Wnt5a binders on small-molecule microarray, primary screen, biophysical, 635/667 nm fluorescence (AID 1142); settings: 635 nm fluorescence, higher = more signal;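 further: fluorescence read at 667 nm with signal to noise per printed feature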
[12] = cell viability in Huh7 cells, primary screen, cytotoxicity control for HCV replication inhibitor project, CellTiter-Glo luminescence, basal, 48 h (AID 1143); settings: Huh7 HCV replicon, higher = more signal, called active from +8 up or from −8 down;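 further: Huh7 hepatoma cells carrying a hepatitis C replication reporter with no stimulus; test concentration not given here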
[13] = P. aeruginosa biofilm formation inhibitors, primary screen, PAO1 strain, BacTiter-Glo luminescence, LB-PBS (AID 1144); settings: 12 h, higher = more signal
[14] = CREB reporter modulators without forskolin, primary screen, cell-based, PC12, CRE-LacZ reporter, unstimulated (AID 1145); settings: no forskolin, luminescence, 4.5 h, higher = more signal, called active from +8 up or from −8 down
[15] = CREB reporter modulators under forskolin, primary screen, cell-based, PC12, CRE-LacZ reporter, forskolin-stimulated (AID 1146); settings: luminescence, 4.5 h, higher = more signal, called active from +8 up or from −8 down;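 further: PC12 cells with 6xCRE LacZ reporter stimulated by forskolin 10 µM; beta-galactosidase reporter signal reflecting CREB driven transcription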
[16] = target: Streptavidin (Streptomyces avidinii) (UniProt P22629); assay: streptavidin binders on small-molecule microarray, primary screen, artefact control for SMM compound annotation, biophysical, 635/667 nm fluorescence (AID 1147); settings: streptavidin binding, higher = more signal;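 further: signal reflects streptavidin binding to arrayed compounds as a control protein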
Chain of Streptavidin (Streptomyces avidinii) (P22629 whole entry, looked up): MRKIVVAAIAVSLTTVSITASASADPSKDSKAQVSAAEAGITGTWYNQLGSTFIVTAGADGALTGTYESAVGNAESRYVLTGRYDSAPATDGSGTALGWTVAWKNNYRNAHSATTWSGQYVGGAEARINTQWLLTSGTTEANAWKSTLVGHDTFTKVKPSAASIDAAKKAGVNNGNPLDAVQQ

[17] = small-molecule binders of probe aInhba, primary screen, biochemical, small-molecule microarray, 635/667 nm fluorescence (AID 1148); settings: higher = more signal;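 further: score merges 667nm spot fluorescence with signal-to-noise for antibody binding to printed compounds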
[18] = target: Torsin-1A (Homo sapiens) (UniProt O14656); assay: torsin A binders from cell lysate, primary screen, small-molecule microarray, wild-type, 635/667 nm (AID 1149); settings: COS7 hTOR1A-WT lysate, 635 nm fluorescence, higher = more signal
Chain of Torsin-1A (Homo sapiens) (O14656 whole entry, looked up): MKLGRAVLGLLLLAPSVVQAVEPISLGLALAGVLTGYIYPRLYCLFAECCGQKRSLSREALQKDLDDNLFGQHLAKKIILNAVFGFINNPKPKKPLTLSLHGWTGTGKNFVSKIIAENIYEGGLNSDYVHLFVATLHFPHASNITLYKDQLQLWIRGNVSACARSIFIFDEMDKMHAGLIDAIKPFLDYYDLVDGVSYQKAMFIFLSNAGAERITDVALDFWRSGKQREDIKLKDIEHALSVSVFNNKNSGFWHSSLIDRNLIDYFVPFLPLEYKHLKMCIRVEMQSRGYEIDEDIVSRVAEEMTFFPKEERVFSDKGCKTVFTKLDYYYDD

[19] = target: Torsin-1A (Homo sapiens) (UniProt O14656); assay: small-molecule binders of mutant TOR1A in lysate, primary screen, cell lysate, small-molecule microarray, COS7 lysate, 635/667 nm fluorescence (AID 1150); settings: COS7 hTOR1A mutant lysate, 635 nm fluorescence, higher = more signal;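 further: score pools 667 nm emission and signal to noise measuring lysate protein binding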
[20] = test system: Sonic hedgehog protein (Shh); assay: small-molecule binders of Shh protein, primary screen, biochemical, small-molecule microarray, 635/667 nm fluorescence (AID 1151); settings: small-molecule microarray binding, 635 nm fluorescence; higher = more signal;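 further: Shh protein binding to compounds spotted on small-molecule microarray slides; score combines spot fluorescence intensity with signal-to-noise across triplicate slides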

`C=C(CCCC)/C(=C/C[C@@H](OC(C)=O)c1ccccc1OCCO)c1cnc2ccccc2c1` showed a composite z-score [1] of 1.46, a composite z-score [2] of 0.356 and a composite z-score [3] of 0.0147. It also gave a composite z-score [4] of 0.143, a composite z-score [5] of 1.31 and a composite z-score [6] of 0.908. It also gave a z-score [7] of 0.222, a composite z-score [8] of 0.736 and a composite z-score [9] of 0.454. For the same molecule, the z-score [10] was -0.754 (inactive), the composite z-score [11] was 0.0953 and the z-score [12] was -1.6 (inactive). The z-score [13] was -0.131 (inactive), the z-score [14] was 2.02 (inactive) and the z-score [15] was -0.185 (inactive). The composite z-score [16] was -0.0227, the composite z-score [17] was -0.0736 and the composite z-score [18] was 1.11. For the same molecule, the composite z-score [19] was -0.438 and the composite z-score [20] was 1.02.

Work on `CN(C)CCCNC(=O)[C@@]1(C)c2ccccc2C(=O)N(Cc2cc(F)cc(C(F)(F)F)c2)[C@H]1c1ccc(CO)cc1` yielded a composite z-score [1] of -0.731, a composite z-score [2] of -0.358 and a composite z-score [3] of 0.63. The composite z-score [4] was -0.0121, the composite z-score [5] was -0.673 and the composite z-score [6] was -0.67. The z-score [7] was -0.202, the composite z-score [8] was -0.91 and the composite z-score [9] was 0.397. For the same molecule, the z-score [10] was -0.0378 (inactive), the composite z-score [11] was -0.569 and the z-score [12] was -1.69 (inactive). For the same molecule, the z-score [13] was 1.25 (inactive), the z-score [14] was -0.0888 (inactive) and the z-score [15] was 0.506 (inactive). The composite z-score [16] was -0.432, the composite z-score [17] was -0.179 and the composite z-score [18] was -1.2. The composite z-score [19] was 0.301 and the composite z-score [20] was -0.335.

Work on `[N-]=[N+]=NCc1ccccc1C[C@]1(C(=O)O)N=C(c2ccc(OCCCO)cc2)O[C@H]1c1ccccc1N=[N+]=[N-]` yielded a composite z-score [1] of 0.906, a composite z-score [2] of 1.19 and a composite z-score [3] of 0.532. The composite z-score [4] was 0.985, the composite z-score [5] was 1.1 and the composite z-score [6] was 0.582. For the same molecule, the z-score [7] was -1.17, the composite z-score [8] was 0.354 and the composite z-score [9] was 1.2. The z-score [10] was -13.8 (active), the composite z-score [11] was 0.92 and the z-score [12] was -2.37 (inactive). The z-score [13] was -2.08 (inactive), the z-score [14] was 0.218 (inactive) and the z-score [15] was 0.987 (inactive). It also gave a composite z-score [16] of 0.954, a composite z-score [17] of 0.199 and a composite z-score [18] of 2.01. The composite z-score [19] was 1.39 and the composite z-score [20] was 0.237.

With `C=CC[C@]12N=C(c3ccc(OCCCO)cc3)O[C@H]1c1ccccc1N(Cc1ccccc1)C2=O` the composite z-score [1] was 1.74, the composite z-score [2] was 0.998 and the composite z-score [3] was 0.804. The composite z-score [4] was -0.0608, the composite z-score [5] was 1.29 and the composite z-score [6] was 1.34. It also gave a z-score [7] of -1.21, a composite z-score [8] of -0.0331 and a composite z-score [9] of 0.442. For the same molecule, the z-score [10] was -4.07 (inactive), the composite z-score [11] was 0.373 and the z-score [12] was -3.92 (inactive). For the same molecule, the z-score [13] was 0.71 (inactive), the z-score [14] was -0.389 (inactive) and the z-score [15] was -1.64 (inactive). The composite z-score [16] was -0.255, the composite z-score [17] was 0.153 and the composite z-score [18] was 0.35. For the same molecule, the composite z-score [19] was 1.04 and the composite z-score [20] was 0.351.

For `O=C(NCc1ccc(F)cc1)[C@H]1C[C@H]2C(=O)N[C@@H](Cc3ccccc3)C(=O)N2[C@H]1c1ccc(O)cc1`, the composite z-score [1] was 1.53, the composite z-score [2] was 0.526 and the composite z-score [3] was 0.063. For the same molecule, the composite z-score [4] was -0.102, the composite z-score [5] was 1.38 and the composite z-score [6] was 1.59. For the same molecule, the z-score [7] was 0.574, the composite z-score [8] was -0.169 and the composite z-score [9] was -0.262. For the same molecule, the z-score [10] was -0.568 (inactive), the composite z-score [11] was -0.0011 and the z-score [12] was -0.411 (inactive). For the same molecule, the z-score [13] was 0.506 (inactive), the z-score [14] was -0.801 (inactive) and the z-score [15] was -0.887 (inactive). It also gave a composite z-score [16] of -0.507, a composite z-score [17] of -0.206 and a composite z-score [18] of 1.08. For the same molecule, the composite z-score [19] was 1.37 and the composite z-score [20] was 1.1.
